For assay [1], the system named is Plasmodium falciparum Sir2 (PF13_0152, Sir2A). Description: Plasmodium falciparum Sir2A binding compounds – biochemical, small-molecule microarray, 635 nm fluorescence, primary screen (AID 1098).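 Further: score merges spot fluorescence intensity with its signal-to-noise ratio.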 Conditions: fluorescence 635 nm, higher = more signal.
Assay [2] in a line: probe aDKK1 binding to arrayed compounds – biochemical, biotinylated probe, 635/667 nm fluorescence, primary screen (AID 1099).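 Further: score merges 667nm spot fluorescence with signal to noise across triplicate slides.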 As to conditions: small-molecule microarray, higher = more signal.
Assay [3] is described as follows: probe aCHRDL2 binding to arrayed compounds – biochemical, biotinylated probe, 635/667 nm fluorescence, primary screen (AID 1100). As to conditions: small-molecule microarray, higher = more signal.
Assay [4] is described as follows: change in splice reporter luminescence, either direction, cell-based, HEK293, spliceosome inhibition project, primary screen (AID 1101).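 Further: HEK293 cells carrying a splicing-competent luciferase reporter gene; test concentration not given here.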 As to conditions: HEK293 splicing luciferase reporter, 24 h, higher = more signal, called active from +8 up or from −8 down. Background: Reporter assays use an easily measured gene product as a stand-in for the process of interest.

The target in assay [5] is Fibroblast growth factor 10 (Homo sapiens) (UniProt O15520). Description: compounds binding fibroblast growth factor 10 – biochemical, small-molecule microarray, 635 nm fluorescence, primary screen (AID 1102). Conditions: FGF10 binding, fluorescence 635 nm, higher = more signal.
Fibroblast growth factor 10 (Homo sapiens), sequence (O15520 whole entry, looked up): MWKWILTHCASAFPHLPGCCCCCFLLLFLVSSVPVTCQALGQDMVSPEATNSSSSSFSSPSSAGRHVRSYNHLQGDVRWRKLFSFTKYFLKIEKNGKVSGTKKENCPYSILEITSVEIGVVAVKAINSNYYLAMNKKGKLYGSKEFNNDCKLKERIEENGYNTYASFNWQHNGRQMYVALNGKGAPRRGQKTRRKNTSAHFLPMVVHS
Assay [6] concerns glycogen synthase kinase-3 (GSK3A per assay name; protocol says GSK3B). Description: compounds binding glycogen synthase kinase-3 – biochemical, small-molecule microarray, 635 nm fluorescence, GSK3A, primary screen (AID 1103). Further: the record names both GSK3A and GSK3B. Conditions: fluorescence 635 nm, higher = more signal.
For assay [7], the target named is Epidermal growth factor receptor (Homo sapiens) (UniProt P00533). Put plainly: compounds binding epidermal growth factor receptor – biochemical, small-molecule microarray, 635 nm fluorescence, primary screen (AID 1104).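 Further: score merges 667 nm emission intensity with spot signal to noise over triplicate slides.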 Conditions: EGFR binding, higher = more signal.
Epidermal growth factor receptor (Homo sapiens), sequence (P00533 whole entry, looked up): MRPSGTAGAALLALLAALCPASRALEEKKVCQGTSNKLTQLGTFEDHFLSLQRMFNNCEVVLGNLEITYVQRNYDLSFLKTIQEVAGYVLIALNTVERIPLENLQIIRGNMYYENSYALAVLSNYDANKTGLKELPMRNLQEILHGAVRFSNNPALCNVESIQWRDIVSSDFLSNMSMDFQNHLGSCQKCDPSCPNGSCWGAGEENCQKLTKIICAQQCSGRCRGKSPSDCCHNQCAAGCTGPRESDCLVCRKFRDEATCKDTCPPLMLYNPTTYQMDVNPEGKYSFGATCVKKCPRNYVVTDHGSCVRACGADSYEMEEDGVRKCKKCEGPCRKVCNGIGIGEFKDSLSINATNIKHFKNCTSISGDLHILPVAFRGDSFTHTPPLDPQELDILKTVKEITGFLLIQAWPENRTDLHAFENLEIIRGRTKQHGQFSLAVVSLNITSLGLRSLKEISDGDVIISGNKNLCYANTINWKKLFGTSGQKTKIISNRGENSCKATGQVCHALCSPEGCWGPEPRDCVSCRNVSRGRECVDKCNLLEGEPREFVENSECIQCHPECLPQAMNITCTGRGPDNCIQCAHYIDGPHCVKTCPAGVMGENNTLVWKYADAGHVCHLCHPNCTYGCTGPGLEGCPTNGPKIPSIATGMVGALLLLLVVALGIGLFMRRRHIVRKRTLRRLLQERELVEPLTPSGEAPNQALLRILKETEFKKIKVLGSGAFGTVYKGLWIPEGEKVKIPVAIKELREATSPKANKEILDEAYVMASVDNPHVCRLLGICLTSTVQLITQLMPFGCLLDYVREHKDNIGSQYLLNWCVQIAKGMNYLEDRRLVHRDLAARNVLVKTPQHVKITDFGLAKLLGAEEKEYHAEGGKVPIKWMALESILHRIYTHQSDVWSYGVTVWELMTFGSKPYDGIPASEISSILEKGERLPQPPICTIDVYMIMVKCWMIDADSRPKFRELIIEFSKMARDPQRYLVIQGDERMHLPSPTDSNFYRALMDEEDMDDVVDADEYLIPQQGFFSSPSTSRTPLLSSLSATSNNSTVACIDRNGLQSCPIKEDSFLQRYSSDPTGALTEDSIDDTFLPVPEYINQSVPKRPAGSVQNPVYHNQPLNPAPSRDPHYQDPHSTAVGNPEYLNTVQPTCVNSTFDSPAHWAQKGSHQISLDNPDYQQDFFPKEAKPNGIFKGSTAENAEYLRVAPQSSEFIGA
In assay [8] the target is Follistatin-related protein 3 (Homo sapiens) (UniProt O95633). Description: compounds binding follistatin-related protein 3 – biochemical, small-molecule microarray, 635 nm fluorescence, primary screen (AID 1105).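 Further: score merges emission near 667 nm and signal to noise per printed spot across three slides.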 Conditions: FSTL3 binding, higher = more signal.
Follistatin-related protein 3 (Homo sapiens), sequence (O95633 whole entry, looked up): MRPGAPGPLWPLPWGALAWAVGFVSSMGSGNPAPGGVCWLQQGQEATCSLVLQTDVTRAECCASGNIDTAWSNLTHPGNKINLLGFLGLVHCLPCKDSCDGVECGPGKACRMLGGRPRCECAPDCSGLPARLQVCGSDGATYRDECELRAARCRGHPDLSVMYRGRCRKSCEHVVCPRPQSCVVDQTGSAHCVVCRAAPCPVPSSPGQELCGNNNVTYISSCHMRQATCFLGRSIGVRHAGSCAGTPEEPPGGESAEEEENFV
Assay [9] has as its target Dickkopf-related protein 1 (Homo sapiens) (UniProt O94907). Put plainly: small molecules binding DKK1 protein – biochemical, small-molecule microarray, 635 nm fluorescence scan, primary screen (AID 1106).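 Further: score merges emission near 667 nm with signal to noise over three replicate slides.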 Conditions: higher = more signal.
The subject of assay [10] is Inhibin beta A chain (activin A). Description: small molecules binding activin A – biochemical, small-molecule microarray, 635 nm fluorescence scan, primary screen (AID 1107).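 Further: mouse activin A protein probed at 4.33 µg/mL on printed slides; score merges bound-protein fluorescence near 667 nm with spot signal-to-noise.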 As to conditions: INHBA, higher = more signal.
Assay [11] concerns Human papillomavirus type 1a protein E7 (residues 44-93). Put plainly: small molecules binding HPV E7 44-93 – biochemical, small-molecule microarray, residues 44-93, 635 nm fluorescence, primary screen (AID 1108).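 Further: E7 fragment applied at 1 µg/mL in TBST for 1 h at 4 C; score combines spot fluorescence with its signal to noise ratio.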 Conditions: fluorescence 635 nm, higher = more signal.
Assay [12] can be described thus: hepatitis C replication reporter changes, two-sided – Huh7 cells, luciferase reporter, HCV replication inhibitor project, primary screen (AID 1109).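 Further: huh7 hepatoma cells harbouring a luciferase neomycin HCV replicon reporter; luciferase luminescence as measure of HCV replicon replication; test concentration not given here.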 As to conditions: Huh7 HCV replicon luciferase reporter, 48 h; higher = more signal.
In assay [13] the target is Left-right determination factor 2 (Homo sapiens) (UniProt O00292). Put plainly: small molecules binding LEFTY2 protein – biochemical, small-molecule microarray, 635 nm fluorescence scan, primary screen (AID 1110). As to conditions: higher = more signal.
Left-right determination factor 2 (Homo sapiens), sequence (O00292 whole entry, looked up): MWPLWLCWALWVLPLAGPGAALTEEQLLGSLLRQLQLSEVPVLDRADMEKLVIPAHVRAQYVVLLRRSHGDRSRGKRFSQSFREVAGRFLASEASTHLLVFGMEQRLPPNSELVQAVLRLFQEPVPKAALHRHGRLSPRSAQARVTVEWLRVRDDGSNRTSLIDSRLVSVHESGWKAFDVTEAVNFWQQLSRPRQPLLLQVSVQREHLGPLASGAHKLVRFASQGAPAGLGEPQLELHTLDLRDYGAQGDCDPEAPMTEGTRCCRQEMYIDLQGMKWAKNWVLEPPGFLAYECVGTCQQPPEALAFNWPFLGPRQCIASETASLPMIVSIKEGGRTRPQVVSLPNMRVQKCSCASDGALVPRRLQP
The target of assay [14] is Calmodulin-1 (Homo sapiens) (UniProt P0DP23). Description: small molecules binding calmodulin-1 with EGTA – biochemical, small-molecule microarray, Cy5-labelled CALM1, profiling panel (AID 1111).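 Further: labelled calmodulin applied in Tris saline Tween buffer holding calcium plus EGTA and DTT.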 Conditions: Cy5-CALM1 binding fluorescence, higher = more signal.
Assay [15] shares this target. Description: small molecules binding Ca-loaded calmodulin-1 – biochemical, small-molecule microarray, Cy5-labelled CALM1, plus calcium, artefact control for SMM control-protein annotation, profiling panel (AID 1112).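 Further: score merges spot fluorescence with signal to noise from triplicate slides.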 Conditions: Cy5-CALM1 binding fluorescence, higher = more signal.
A short description of assay [16]: probe aWnt5a binding to arrayed compounds – biochemical, biotinylated probe, 635/667 nm fluorescence, primary screen (AID 1113).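 Further: score merges 667 nm fluorescence intensity with signal-to-noise per printed feature.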 Conditions: small-molecule microarray, higher = more signal.
A short description of assay [17]: probe aShh binding to arrayed compounds – biochemical, biotinylated probe, 635/667 nm fluorescence, primary screen (AID 1114).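 Further: probe is biotin-labelled aShh protein from a stem cell growth factor screen; measures binding of labelled protein to compounds printed on the slide; score merges feature fluorescence at 667 nm with signal-to-noise.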 Conditions: small-molecule microarray, higher = more signal.
A short description of assay [18]: probe aNog binding to arrayed compounds – biochemical, biotinylated probe, 635/667 nm fluorescence, primary screen (AID 1115).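 Further: probe is biotinylated aNog protein used at 0.15 µg/mL for 1 h at 4 C; z-score combines 667 nm fluorescence of each spot with its signal to noise.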 Conditions: small-molecule microarray, higher = more signal.
Assay [19] deals with Torsin-1A-interacting protein 1 (Homo sapiens) (UniProt Q5JTV8). Put plainly: compound microarray binding of lysate hLAP1 – cell lysate, small-molecule microarray, COS7 lysate, 635/667 nm fluorescence, primary screen (AID 1116). Conditions: 635 nm fluorescence, higher = more signal.
Torsin-1A-interacting protein 1 (Homo sapiens), sequence (Q5JTV8 whole entry, looked up): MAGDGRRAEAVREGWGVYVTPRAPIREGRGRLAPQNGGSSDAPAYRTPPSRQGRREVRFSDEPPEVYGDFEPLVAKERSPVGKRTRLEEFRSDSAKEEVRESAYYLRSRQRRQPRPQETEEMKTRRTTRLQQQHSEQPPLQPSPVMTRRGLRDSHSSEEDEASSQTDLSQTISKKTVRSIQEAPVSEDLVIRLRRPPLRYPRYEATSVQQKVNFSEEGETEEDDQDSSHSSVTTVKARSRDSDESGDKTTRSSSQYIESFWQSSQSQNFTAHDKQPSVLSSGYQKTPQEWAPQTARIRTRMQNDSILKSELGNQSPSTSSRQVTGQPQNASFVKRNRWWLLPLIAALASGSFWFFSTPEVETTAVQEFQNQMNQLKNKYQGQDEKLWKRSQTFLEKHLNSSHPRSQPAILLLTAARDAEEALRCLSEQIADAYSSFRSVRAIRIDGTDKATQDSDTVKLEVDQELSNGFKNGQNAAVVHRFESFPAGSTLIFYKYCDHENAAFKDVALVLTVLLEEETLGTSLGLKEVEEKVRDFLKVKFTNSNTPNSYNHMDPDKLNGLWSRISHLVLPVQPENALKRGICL
Assay [20] addresses Alpha-bungarotoxin (Bungarus multicinctus) (UniProt P60615). Put plainly: compounds binding labelled alpha-BTX control protein – biochemical, small-molecule microarray, Alexa647 label, 635/667 nm fluorescence, artefact control for SMM control protein annotation, profiling panel (AID 1117). Conditions: alpha-BTX-A647 binding fluorescence, higher = more signal.

Calls of active or inactive are those of the source.

Dickkopf-related protein 1 (Homo sapiens), sequence (O94907 whole entry, looked up): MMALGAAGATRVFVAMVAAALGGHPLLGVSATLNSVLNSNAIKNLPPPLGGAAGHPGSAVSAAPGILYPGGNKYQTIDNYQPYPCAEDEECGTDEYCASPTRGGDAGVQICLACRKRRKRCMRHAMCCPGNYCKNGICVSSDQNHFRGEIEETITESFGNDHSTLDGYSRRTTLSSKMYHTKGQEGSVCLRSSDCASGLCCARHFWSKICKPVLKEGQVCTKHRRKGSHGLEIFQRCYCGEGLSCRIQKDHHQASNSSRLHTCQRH
Alpha-bungarotoxin (Bungarus multicinctus), sequence (P60615 whole entry, looked up): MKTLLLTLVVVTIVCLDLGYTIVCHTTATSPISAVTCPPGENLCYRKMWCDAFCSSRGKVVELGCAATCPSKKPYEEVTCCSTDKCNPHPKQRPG

`NC(=O)[C@H]1[C@@H]2C(=O)O[C@@H](c3ccccc3)[C@@H](c3ccccc3)N2[C@@H](c2ccc(O)cc2)[C@]12C(=O)Nc1ccc(C#CCCO)cc12`: the composite z-score in [1] is 1.61; in [2], -0.0626; in assay [3], 0.604; in assay [5], -0.187; in assay [6], -1.6; in [7] it was -1.52. The composite z-score was -0.681 in assay [8]; -0.889 in assay [9]; -0.142 in assay [10]; -1.74 in assay [11]; -1.05 in [13]; -0.742 in assay [14]. The composite z-score in assay [15] was 0.661; in [16], -0.175; in assay [17] it was -0.0769; in assay [18] it was -0.158; in assay [19], -0.819; in [20], -1.58. The z-score in assay [4] is -0.205 (inactive); in [12], 0.179.
Take `CC1CC/C=C\[C@H]2OC34C=CCN(Cn5nnc6ccccc65)C(=O)[C@H]3N(C(C)CO)C(=O)[C@@H]4C2C(=O)O1` (stereo not given in full): the composite z-score was 1.26 in [1]; -0.0466 in assay [2]; 0.201 in assay [3]; 0.0056 in assay [5]; -0.837 in [6]; -0.848 in [7]. The composite z-score in assay [8] was -0.814; in assay [9] it was -0.936; in assay [10], 0.494; in [11] it was -0.132; in assay [13], -0.371; in [14], -0.45. For the same compound, the composite z-score was -0.223 in [15]; -0.184 in assay [16]; -0.123 in assay [17]; 0.34 in [18]; 0.413 in assay [19]; -0.465 in [20]. The results for the z-score in assay [4] and in assay [12] were 0.825 (inactive) and -0.276, respectively.
Take `CC(C)CN1C(=O)[C@@]2(Cc3ccccc31)c1ccccc1C(=O)N(C1CCCCC1)[C@H]2c1ccc(CO)cc1`: the composite z-score is -0.23 in assay [1]; 0.262 in assay [2]; 1.02 in assay [3]; -0.706 in assay [5]; -1.24 in assay [6]; -0.894 in assay [7]. Also, the composite z-score was -1.34 in assay [8]; -1.66 in [9]; 0.977 in assay [10]; -0.973 in [11]; -0.841 in [13]; -0.0258 in [14]. For the same compound, the composite z-score in assay [15] was 0.644; in [16], -0.0944; in assay [17] it was -0.0626; in assay [18], 0.697; in assay [19], -0.256; in assay [20] it was -1.06. In addition, the results for the z-score in assay [4] and in assay [12] were -1.41 (inactive) and -0.192, respectively.
As for `O=C(CS)NCCCCCNC(=O)[C@H]1C[C@H]2C(=O)N[C@@H](Cc3ccccc3)C(=O)N2[C@H]1c1ccc(O)cc1`, the composite z-score in assay [1] was found to be 1.26; in [2] it was 0.27; in assay [3] it was 0.299; in assay [5], 0.702; in [6], 1.29; in assay [7] it was 0.957. Besides, the composite z-score in [8] came to 0.566; in assay [9] it was 1.25; in assay [10] it was 0.456; in assay [11] it was 0.151; in assay [13], 0.406; in assay [14], 0.741. Besides, the composite z-score in assay [15] is 0.748; in assay [16], -0.0977; in assay [17], 0.184; in [18], 0.185; in assay [19] it was 0.792; in assay [20] it was 3. Further, the values for the z-score in assay [4] and in [12] were -0.876 (inactive) and -0.488, respectively.
For the compound `CCOC(=O)C[C@H]1[C@H](OC(=O)c2ccccc2-c2ccccc2)[C@@H](NC(=O)C2CCCCC2)c2cc(OCCCO)ccc2N1C(=O)c1ccccc1`, the composite z-score was 0.253 in assay [1]; -0.116 in assay [2]; -0.489 in [3]; 1.43 in assay [5]; 0.524 in assay [6]; 0.797 in assay [7]. Further, the composite z-score in assay [8] was 0.437; in assay [9], 0.436; in [10] it was 0.16; in assay [11] it was 0.0771; in assay [13], 1.13; in assay [14] it was -0.0784. Further, the composite z-score in [15] is -0.083; in assay [16] it was -0.213; in assay [17] it was -0.283; in assay [18], -0.0502; in [19] it was 0.584; in assay [20], 0.148. In addition, the z-score in assay [4] is -1.02 (inactive); in assay [12], -1.4.

These data come from PubChem BioAssay.
